Source: the supplement of paper PMC11732987, “Enantioselective OTUD7B fragment discovery through chemoproteomics screening and high-throughput optimisation” (Communications Chemistry, 2025)

Columns and labels:
Assay in all cases: log2 ratio of Biotin-Ahx-Ub-VS probe labelling (fragment/DMSO); higher = less target engagement (more negative = stronger competition), active = hit call of the paper (q ≤ 0.05, log2 ratio ≤ -1)
Conditions in all cases: compound concentration: 200 uM; treatment time: 3 h
USP19 = biological target: T1, USP19 (UniProt O94966)
T1 sequence (whole entry): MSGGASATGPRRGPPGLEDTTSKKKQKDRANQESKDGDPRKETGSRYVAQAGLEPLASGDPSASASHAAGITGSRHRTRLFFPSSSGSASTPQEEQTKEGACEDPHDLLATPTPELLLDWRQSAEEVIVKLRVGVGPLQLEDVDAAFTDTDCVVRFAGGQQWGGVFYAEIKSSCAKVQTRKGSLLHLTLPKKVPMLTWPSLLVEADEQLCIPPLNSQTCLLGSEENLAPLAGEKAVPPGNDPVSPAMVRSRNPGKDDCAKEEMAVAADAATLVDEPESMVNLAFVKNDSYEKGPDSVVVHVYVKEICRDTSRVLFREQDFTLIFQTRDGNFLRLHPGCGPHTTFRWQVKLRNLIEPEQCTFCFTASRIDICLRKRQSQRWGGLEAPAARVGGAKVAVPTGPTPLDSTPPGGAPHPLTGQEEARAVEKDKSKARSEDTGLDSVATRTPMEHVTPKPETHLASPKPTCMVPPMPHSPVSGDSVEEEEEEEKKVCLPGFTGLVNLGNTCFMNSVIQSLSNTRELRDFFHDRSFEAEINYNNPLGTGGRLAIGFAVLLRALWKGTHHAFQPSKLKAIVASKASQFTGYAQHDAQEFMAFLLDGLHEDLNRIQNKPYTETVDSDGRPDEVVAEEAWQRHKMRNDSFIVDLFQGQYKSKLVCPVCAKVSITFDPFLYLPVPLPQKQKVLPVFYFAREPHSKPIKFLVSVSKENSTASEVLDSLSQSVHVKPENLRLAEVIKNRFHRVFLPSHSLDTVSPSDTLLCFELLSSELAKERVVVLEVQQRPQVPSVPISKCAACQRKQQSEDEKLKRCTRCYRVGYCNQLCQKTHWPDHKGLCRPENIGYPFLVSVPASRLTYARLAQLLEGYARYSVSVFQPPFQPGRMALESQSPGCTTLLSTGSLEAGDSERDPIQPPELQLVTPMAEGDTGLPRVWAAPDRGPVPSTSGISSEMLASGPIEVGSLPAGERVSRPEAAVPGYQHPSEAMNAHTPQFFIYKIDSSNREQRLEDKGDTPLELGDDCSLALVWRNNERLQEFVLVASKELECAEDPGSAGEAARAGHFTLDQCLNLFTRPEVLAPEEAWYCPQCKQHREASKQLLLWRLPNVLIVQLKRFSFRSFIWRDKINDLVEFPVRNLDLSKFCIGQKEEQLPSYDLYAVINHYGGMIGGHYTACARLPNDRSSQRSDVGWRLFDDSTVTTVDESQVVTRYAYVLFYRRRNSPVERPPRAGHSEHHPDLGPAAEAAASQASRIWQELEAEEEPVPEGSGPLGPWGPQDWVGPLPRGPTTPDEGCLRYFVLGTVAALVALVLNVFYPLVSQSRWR
Outline: (§1)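 The table lists average log2 ratios of fragment over vehicle, from an unpaired t-test on global-median-normalised Spectronaut label-free quantities. Proteins with ≥2 unique peptides were used. Samples were HEK293T lysate (495 µg) treated in triplicate with fragment at 200 µM or vehicle for 3 h, then with Biotin-Ahx-Ub-VS (0.5 µM final) for 1 h, with labelled DUBs NeutrAvidin-enriched and run by diaPASEF LC-MS/MS.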

USP22 = biological target: T2, USP22 (UniProt Q9UPT9)
T2 sequence (whole entry): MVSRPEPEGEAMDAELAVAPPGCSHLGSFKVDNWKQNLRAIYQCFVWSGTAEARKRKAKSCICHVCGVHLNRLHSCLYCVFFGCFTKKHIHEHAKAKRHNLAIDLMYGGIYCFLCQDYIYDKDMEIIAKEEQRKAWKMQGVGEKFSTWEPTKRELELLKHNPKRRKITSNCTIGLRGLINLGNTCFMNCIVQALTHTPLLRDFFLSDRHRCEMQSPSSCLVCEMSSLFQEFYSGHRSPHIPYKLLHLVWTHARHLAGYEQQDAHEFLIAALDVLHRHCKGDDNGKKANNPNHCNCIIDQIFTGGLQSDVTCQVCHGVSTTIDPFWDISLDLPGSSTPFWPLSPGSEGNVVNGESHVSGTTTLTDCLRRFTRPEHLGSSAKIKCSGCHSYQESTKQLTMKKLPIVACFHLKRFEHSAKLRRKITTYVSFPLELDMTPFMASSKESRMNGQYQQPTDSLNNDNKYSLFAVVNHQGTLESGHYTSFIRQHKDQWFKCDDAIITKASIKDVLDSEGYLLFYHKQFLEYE
Outline: as §1

USP24 = USP24 (UniProt Q9UPU5)
USP24, sequence (Q9UPU5 whole entry): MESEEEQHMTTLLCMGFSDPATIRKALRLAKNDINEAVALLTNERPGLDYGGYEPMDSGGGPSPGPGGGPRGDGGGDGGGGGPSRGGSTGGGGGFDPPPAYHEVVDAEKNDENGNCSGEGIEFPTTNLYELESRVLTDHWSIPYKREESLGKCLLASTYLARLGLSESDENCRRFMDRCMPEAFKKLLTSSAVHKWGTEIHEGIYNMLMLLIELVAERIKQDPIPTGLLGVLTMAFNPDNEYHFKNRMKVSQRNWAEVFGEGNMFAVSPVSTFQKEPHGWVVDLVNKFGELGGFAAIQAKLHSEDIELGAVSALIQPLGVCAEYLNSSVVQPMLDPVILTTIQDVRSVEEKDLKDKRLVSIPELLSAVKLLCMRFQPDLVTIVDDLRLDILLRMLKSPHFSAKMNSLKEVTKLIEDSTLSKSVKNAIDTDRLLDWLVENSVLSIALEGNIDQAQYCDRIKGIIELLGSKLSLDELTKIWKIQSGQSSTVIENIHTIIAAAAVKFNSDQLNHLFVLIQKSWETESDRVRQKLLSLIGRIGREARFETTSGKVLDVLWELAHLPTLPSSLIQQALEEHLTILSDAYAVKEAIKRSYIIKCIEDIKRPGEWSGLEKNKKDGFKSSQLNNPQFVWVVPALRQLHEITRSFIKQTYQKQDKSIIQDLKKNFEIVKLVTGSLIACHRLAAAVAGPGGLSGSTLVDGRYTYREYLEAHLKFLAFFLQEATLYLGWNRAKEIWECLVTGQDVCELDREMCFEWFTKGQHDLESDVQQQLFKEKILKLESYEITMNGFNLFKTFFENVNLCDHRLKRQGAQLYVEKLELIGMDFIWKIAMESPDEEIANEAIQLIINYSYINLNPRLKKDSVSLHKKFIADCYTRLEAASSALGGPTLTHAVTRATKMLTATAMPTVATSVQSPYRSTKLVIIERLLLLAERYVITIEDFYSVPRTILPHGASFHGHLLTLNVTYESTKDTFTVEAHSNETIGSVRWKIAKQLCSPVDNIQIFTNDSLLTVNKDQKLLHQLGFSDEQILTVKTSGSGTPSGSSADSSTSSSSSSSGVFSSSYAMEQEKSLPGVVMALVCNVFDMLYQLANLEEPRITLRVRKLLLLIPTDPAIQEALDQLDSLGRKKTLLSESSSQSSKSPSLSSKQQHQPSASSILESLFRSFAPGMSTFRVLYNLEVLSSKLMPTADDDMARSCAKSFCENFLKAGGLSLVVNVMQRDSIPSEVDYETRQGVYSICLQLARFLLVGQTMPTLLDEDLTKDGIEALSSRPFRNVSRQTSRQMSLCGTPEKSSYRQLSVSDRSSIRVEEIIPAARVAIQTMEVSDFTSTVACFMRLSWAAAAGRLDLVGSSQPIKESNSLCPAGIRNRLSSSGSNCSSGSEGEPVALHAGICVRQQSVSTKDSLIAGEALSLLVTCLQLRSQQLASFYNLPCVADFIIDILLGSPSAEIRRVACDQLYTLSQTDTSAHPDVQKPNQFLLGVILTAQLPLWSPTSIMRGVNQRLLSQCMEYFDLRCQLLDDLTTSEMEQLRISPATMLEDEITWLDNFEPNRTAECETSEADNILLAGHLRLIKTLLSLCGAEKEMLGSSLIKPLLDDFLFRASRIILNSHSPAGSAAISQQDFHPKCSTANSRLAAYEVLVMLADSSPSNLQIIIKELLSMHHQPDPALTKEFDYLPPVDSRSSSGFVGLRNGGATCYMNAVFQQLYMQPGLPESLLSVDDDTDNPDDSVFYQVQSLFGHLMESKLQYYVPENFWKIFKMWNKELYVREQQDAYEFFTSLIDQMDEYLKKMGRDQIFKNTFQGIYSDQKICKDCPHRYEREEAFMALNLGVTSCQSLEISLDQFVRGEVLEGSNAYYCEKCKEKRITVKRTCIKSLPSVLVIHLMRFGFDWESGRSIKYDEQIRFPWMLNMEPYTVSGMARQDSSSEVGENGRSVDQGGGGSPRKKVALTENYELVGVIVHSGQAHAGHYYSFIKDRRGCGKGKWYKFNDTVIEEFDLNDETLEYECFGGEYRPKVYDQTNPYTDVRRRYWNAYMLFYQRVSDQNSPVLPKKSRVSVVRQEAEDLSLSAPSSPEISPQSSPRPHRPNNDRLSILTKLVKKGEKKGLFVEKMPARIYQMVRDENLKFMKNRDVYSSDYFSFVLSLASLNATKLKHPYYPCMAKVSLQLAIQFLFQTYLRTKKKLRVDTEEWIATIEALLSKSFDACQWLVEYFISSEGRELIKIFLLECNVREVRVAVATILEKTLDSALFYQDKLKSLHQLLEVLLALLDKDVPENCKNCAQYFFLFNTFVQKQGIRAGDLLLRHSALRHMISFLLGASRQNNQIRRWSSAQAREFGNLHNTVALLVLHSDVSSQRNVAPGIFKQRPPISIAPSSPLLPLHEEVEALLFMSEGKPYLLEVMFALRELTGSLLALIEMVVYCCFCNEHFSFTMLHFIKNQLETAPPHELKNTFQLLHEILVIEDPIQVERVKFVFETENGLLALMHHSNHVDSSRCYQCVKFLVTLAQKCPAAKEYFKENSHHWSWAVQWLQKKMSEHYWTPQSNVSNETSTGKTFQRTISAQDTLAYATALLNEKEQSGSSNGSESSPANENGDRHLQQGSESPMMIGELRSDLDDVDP
Outline: as §1

USP25 = biological target: T3, USP25 (UniProt Q9UHP3)
T3 sequence (whole entry): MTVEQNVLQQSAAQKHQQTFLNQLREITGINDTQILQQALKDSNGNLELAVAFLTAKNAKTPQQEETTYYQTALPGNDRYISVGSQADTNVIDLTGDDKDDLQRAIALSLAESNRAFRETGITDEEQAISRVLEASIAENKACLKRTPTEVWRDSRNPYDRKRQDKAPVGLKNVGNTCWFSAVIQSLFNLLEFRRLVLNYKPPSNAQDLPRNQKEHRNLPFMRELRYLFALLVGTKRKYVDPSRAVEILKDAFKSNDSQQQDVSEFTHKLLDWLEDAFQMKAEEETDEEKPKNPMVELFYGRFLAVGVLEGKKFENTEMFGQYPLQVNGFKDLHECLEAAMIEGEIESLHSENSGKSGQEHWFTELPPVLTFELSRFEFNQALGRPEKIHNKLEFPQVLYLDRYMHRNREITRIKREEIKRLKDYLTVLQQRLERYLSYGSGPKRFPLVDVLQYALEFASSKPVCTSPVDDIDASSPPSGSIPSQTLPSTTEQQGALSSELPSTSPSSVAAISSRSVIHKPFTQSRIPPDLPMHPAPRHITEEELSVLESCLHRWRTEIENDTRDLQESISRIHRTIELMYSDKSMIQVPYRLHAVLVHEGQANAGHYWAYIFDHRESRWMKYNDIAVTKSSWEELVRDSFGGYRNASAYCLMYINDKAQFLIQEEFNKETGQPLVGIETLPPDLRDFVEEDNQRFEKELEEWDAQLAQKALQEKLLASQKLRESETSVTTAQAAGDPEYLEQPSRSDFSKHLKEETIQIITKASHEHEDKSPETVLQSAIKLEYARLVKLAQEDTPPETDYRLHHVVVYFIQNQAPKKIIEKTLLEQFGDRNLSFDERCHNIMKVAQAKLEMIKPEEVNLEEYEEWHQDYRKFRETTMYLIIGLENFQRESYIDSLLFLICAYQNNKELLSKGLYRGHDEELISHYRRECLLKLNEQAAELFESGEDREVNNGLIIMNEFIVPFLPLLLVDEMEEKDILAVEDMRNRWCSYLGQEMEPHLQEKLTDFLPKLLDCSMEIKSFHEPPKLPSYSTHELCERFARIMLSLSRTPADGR
Outline: as §1

USP28 = biological target: T4, USP28 (UniProt Q96RU2)
T4 sequence (whole entry): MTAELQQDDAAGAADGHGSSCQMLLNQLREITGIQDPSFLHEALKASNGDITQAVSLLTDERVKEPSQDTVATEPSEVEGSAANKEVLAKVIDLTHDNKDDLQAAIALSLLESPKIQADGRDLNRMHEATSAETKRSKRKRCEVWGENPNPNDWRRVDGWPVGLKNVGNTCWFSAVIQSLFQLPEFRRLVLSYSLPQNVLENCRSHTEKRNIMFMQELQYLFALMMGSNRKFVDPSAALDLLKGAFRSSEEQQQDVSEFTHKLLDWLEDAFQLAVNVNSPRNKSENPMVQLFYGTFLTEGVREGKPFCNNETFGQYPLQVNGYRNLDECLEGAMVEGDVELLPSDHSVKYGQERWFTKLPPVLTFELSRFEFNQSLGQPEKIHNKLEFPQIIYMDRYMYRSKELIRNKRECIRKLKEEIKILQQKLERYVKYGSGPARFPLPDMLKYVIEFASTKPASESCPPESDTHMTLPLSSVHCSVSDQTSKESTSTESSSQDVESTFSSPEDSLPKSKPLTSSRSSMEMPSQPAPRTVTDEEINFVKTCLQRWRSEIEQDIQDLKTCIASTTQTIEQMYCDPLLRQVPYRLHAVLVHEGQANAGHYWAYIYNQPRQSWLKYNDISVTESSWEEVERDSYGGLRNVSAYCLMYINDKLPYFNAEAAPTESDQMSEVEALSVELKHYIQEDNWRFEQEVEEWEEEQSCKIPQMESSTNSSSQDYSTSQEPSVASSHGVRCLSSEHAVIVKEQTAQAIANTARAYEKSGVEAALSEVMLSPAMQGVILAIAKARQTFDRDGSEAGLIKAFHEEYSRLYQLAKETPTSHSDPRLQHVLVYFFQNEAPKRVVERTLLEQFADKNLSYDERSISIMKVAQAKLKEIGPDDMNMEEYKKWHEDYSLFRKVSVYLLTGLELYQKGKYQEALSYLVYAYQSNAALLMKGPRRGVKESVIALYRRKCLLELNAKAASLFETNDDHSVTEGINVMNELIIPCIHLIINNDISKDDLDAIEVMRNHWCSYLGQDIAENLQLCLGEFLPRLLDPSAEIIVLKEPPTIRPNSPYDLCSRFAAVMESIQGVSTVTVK
Outline: as §1

Measured: log2 ratio of Biotin-Ahx-Ub-VS probe labelling

Cc1cccc(N2CCC(NC(=O)CCl)C2=O)c1 (stereo not given)
inactive: USP19 -0.0964 | USP22 0.199 | USP24 -0.149 | USP25 -0.421 | USP28 -0.475
